Laboratory results: PubChem BioAssay (EPA / NIEHS)
The source made the active and inactive calls. How the source made its calls: active means hit-call score of the fitted dose curve at least 0.9, where 1 is the maximum; inactive means score below 0.9.

target: Cellular tumor antigen p53 (Homo sapiens) (UniProt P04637); assay: ATG_p53_CIS: Attagene CIS-FACTORIAL HepG2 Assay for human p53 Transcription Factor (AID 2282994); details: HepG2 p53 cis-element reporter, Attagene mRNA; actives raise or lower the signal
Sequence (P04637 whole entry, looked up): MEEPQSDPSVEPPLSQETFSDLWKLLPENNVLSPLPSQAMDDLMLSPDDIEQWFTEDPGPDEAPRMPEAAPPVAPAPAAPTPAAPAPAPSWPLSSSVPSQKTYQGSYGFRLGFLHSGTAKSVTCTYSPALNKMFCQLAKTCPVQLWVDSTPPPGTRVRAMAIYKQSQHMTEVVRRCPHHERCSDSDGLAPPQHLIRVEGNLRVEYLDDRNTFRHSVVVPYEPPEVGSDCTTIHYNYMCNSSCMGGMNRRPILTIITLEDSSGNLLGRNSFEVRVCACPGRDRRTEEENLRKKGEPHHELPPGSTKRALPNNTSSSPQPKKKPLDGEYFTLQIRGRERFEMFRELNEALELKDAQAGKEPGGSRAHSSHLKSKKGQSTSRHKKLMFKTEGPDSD
Description: ATG_CIS is a cell-based, multiplexed-readout assay that uses HepG2, a human liver cell line, with measurements taken at 24 hours after chemical dosing in a 24-well plate.ATG_p53_CIS is one of 52 assay component(s) measured or calculated from the ATG_CIS assay. It is designed to make measurements of mRNA induction, a form of inducible reporter, as detected with fluorescence intensity signals by Reverse transcription polymerase chain reaction (RT-PCR) and Capillary electrophoresis technology.Data from the assay component ATG_p53_CIS was analyzed into 1 assay endpoint. This assay endpoint, ATG_p53_CIS, was analyzed with bidirectional fitting relative to DMSO as the negative control and baseline of activity. Using a type of inducible reporter, measures of mRNA for gain or loss-of-signal activity can be used to understand the reporter gene at the transcription factor-level as they relate to the gene TP53. Furthermore, this assay endpoint can be referred to as a primary readout, because this assay has produced multiple assay endpoints where this one serves a reporter gene function. To generalize the intended target to other relatable targets, this assay endpoint is annotated to the dna binding intended target family, where the subfamily is tumor suppressor.
Human liver HepG2 cells are transiently transfected with multiple reporter transcription units (MRTUs) in 6-well plates using FuGene 6 reagent (Roche; 3 ml FuGene/1 mg DNA). The MRTU constructs are regulated by a cis-regulating element (promoter). […] A major difference between the CIS and TRANS system is that in CIS activities of endogenous TFs are measured, whereas the TRANS assay evaluates changes in activities of exogenous, chimeric NR-Gal4 proteins. […] At the end of 24 hour incubation, total RNA was isolated using TriZol reagent (Invitrogen). The isolated RNA is then reverse-transcribed using oligo(dT) primer and Mo-MLV reverse transcriptase (Invitrogen) with DNAse I (Ambion) treatment for 30 min. The one-tenth of the produced cDNA was amplified by PCR using Taq DNA polymerase (Invitrogen) and two reporter sequence-specific primers. The PCR products were fluorescently labeled by primer extension with 6-arboxyfluorescein (6-FAM) 5'-labeled reporter sequence-specific primer (2 min at 95 C, 20 s at 68 C and 10 min at 72 C) and these products were digested with 5U of HpaI (New England Biolabs) for 2h at 37 C. The fragments were purified using Qiaquick PCR columns (Qiagen), analyzed on an ABI 3130xL genetic analyzer (Applied Biosystems) with peak positions identified by using a set of X-rhodamine (ROX)-labeled MapMarker1000 molecular weight standards (BioVentures). The raw capillary electrophoresis data was processed using Attagraph software (Attagene).

Question: Which outcome does the source give for `CC(C)=CCC/C(C)=C\CO` here?
Answer: Its outcome is “inactive”.

Question: How did the outcome turn out when `CCN(C(=O)c1cc(C)cc(OC[C@H](C)Nc2ccncc2)c1)C(C)C` was run?
Answer: The outcome was “inactive”.

Question: With `CCCCC(CC)COC(=O)c1ccc(C(=O)OCC(CC)CCCC)cc1` (stereo not given) as the molecule, how does the outcome read?
Answer: Its outcome is “inactive”.

Question: `CC(=O)OCCC(C)C` was tested. Which outcome did it give?
Answer: The outcome was “inactive”.

Question: With `COCCOc1cc2cc(C(=O)NC3CCN(C(C)C)CC3)n(CC(=O)Nc3ccc(Cl)cn3)c2cn1` as the molecule, how does the outcome read?
Answer: The outcome was “inactive”.

Question: For `CC(=O)OC[C@H]1O[C@@](COC(C)=O)(O[C@H]2O[C@H](COC(C)=O)[C@@H](OC(C)=O)[C@H](OC(C)=O)[C@H]2OC(C)=O)[C@@H](OC(C)=O)[C@@H]1OC(C)=O`, which outcome is on record?
Answer: Its outcome is “inactive”.

Question: `CC/C(=C\C(=N/O)C(N)=O)C(C)[N+](=O)[O-]` (stereo not given) was tested. Which outcome did it give?
Answer: Its outcome is “inactive”.

Question: `Cc1ccc(N)cc1O` was tested. Which outcome did it give?
Answer: The outcome was “inactive”.

Question: `CC(C)(O)c1coc(S(=O)(=O)NC(=O)Nc2c3c(cc4c2CCC4)CCC3)c1` was tested. Which outcome did it give?
Answer: Its outcome is “inactive”.

Question: For `O=C(OC[C@H]1O[C@@H](OC(=O)c2cc(O)c(O)c(OC(=O)c3cc(O)c(O)c(O)c3)c2)[C@H](OC(=O)c2cc(O)c(O)c(OC(=O)c3cc(O)c(O)c(O)c3)c2)[C@@H](OC(=O)c2cc(O)c(O)c(OC(=O)c3cc(O)c(O)c(O)c3)c2)[C@@H]1OC(=O)c1cc(O)c(O)c(OC(=O)c2cc(O)c(O)c(O)c2)c1)c1cc(O)c(O)c(OC(=O)c2cc(O)c(O)c(O)c2)c1`, which outcome is on record?
Answer: Its outcome is “inactive”.

Question: `C1N2CN3CN1CN(C2)C3` was tested. Which outcome did it give?
Answer: The outcome was “inactive”.

Question: For `CCOC(=O)c1ccc(C2CCC(NC[C@H](O)COc3ccc(O)c(NS(C)(=O)=O)c3)CC2)cc1` (stereo not given in full), which AC50 is on record?
Answer: Its AC50 is 50 µM (active).

Question: Which outcome does the source give for `CC(C)CCCCCCOC(=O)c1ccc(C(=O)OCCCCCCC(C)C)c(C(=O)OCCCCCCC(C)C)c1` here?
Answer: Its outcome is “inactive”.

Question: How did the outcome turn out when `COC(=O)CC(=O)OC` was run?
Answer: Its outcome is “inactive”.

Question: For `CC(=O)c1ccc2c(c1)[C@H](NC(=O)c1ccc(F)cc1)[C@@H](O)C(C)(C)O2`, which outcome is on record?
Answer: The outcome was “inactive”.

Question: `COc1ccc2sc(C(=O)Nc3nnn[nH]3)c(OC(C)C)c2c1` was tested. Which AC50 did it give?
Answer: The AC50 was 71.4 µM (active).

Question: `CCCC(=O)OCC` was tested. Which outcome did it give?
Answer: The outcome was “inactive”.

Question: For `CC[C@H]1CC[C@H](NCc2cc3c(cc2OC)[C@H]2C[C@H]2C(=O)N3C)[C@H](c2ccccc2)N1`, which AC50 is on record?
Answer: The AC50 was 100 µM (active).

Question: How did the outcome turn out when `CCCCCCCCCCCCc1ccccc1` was run?
Answer: The outcome was “inactive”.

Question: For `CC(C)CCO`, which outcome is on record?
Answer: The outcome was “inactive”.

Question: With `CC1=CC(=O)CC(C)(C)C1` as the molecule, how does the outcome read?
Answer: The outcome was “inactive”.

Question: `C1=CCCC=CCCC=CCC1` was tested. Which outcome did it give?
Answer: The outcome was “inactive”.

Question: How did the AC50 turn out when `O=C(CCCCCCCCc1cccnc1)N1CCC(C=C(c2ccccc2)c2ccccc2)CC1` was run?
Answer: The AC50 was 19.3 µM (active).

Question: With `O=C1OC(=O)C2C3C=CC(C3)C12` (stereo not given) as the molecule, how does the outcome read?
Answer: Its outcome is “inactive”.

Question: For `CCOc1cccc(-n2cc(C(=O)N3CCN(c4cc(C(=O)O)c5ccccc5c4)CC3)nc2-c2ccc(C)cc2)c1`, which outcome is on record?
Answer: Its outcome is “inactive”.

Question: `O=P(OC(CCl)CCl)(OC(CCl)CCl)OC(CCl)CCl` was tested. Which AC50 did it give?
Answer: Its AC50 is 39.3 µM (active).

Question: Which outcome does the source give for `C=CCCCCCCCCC(=O)O` here?
Answer: Its outcome is “inactive”.

Question: For `COC(=O)c1ccccc1O`, which outcome is on record?
Answer: Its outcome is “inactive”.

Question: With `Nc1ccc(Nc2ccccc2)cc1` as the molecule, how does the outcome read?
Answer: The outcome was “inactive”.

Question: `CCCCCCc1ccc(O)cc1O` was tested. Which outcome did it give?
Answer: The outcome was “inactive”.

Question: Which outcome does the source give for `Cc1ccc(S(=O)(=O)O)cc1C` here?
Answer: The outcome was “inactive”.

Question: For `CC(C)c1cccc(C(C)C)c1N1C(=O)c2ccc(O)cc2C1=O`, which AC50 is on record?
Answer: Its AC50 is 166 µM (active).

Question: How did the outcome turn out when `CCNc1ccccc1` was run?
Answer: Its outcome is “inactive”.

Question: How did the outcome turn out when `CCOCCOCCOCCO` was run?
Answer: The outcome was “inactive”.

Question: For `O=c1[nH]c2ccc(S(=O)CCN3CCC(Cc4ccc(F)cc4)CC3)cc2o1` (stereo not given), which outcome is on record?
Answer: The outcome was “inactive”.

Question: Which outcome does the source give for `CCOCCO` here?
Answer: Its outcome is “inactive”.

Question: Which outcome does the source give for `CC(O)CN(CCN(CC(C)O)CC(C)O)CC(C)O` (stereo not given) here?
Answer: The outcome was “inactive”.

Question: With `CC(C)=CCCC(C)=CC=O` as the molecule, how does the outcome read?
Answer: The outcome was “inactive”.

Question: How did the outcome turn out when `CCCCC(CC)COC(=O)CCCCCCCCC(=O)OCC(CC)CCCC` (stereo not given) was run?
Answer: Its outcome is “inactive”.

Question: With `CC[C@H]1OC(=O)[C@H](C)[C@@H](O[C@H]2C[C@@](C)(OC)[C@@H](O)[C@H](C)O2)[C@H](C)[C@@H](O[C@@H]2O[C@H](C)C[C@H](N(C)C)[C@H]2O)[C@](C)(O)C[C@@H](C)C(=O)[C@H](C)[C@@H](O)[C@]1(C)O` as the molecule, how does the outcome read?
Answer: The outcome was “inactive”.
